Results: PubChem BioAssay
Calls of active or inactive are those of the source.

Experiments:
[1] = optical density shifts of acrAB sulA E. coli – strain DRC41, OD650, 48 h, E. coli filamentation inducer project, primary screen (AID 1152); details: higher = more signal, called active from +8 up or from −8 down;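 further: E. coli MC1000 strain DRC41 lacking acrAB efflux pump and sulA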
[2] = probe aLefty1 binding on compound microarray – biochemical, small-molecule microarray, 635/667 nm fluorescence, primary screen (AID 1153); details: higher = more signal;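 further: score merges spot fluorescence with signal-to-noise ratio from the scanned slide images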
[3] = plasmodial surface anion channel blockers, osmotic lysis – cell-based, P. falciparum Indochina, OD700, 1 h, primary screen (AID 1154); details: P. falciparum Indochina infected RBC osmotic lysis, higher = more signal, called active from +8 up or from −8 down
[4] = plasmodial surface anion channel blockers, osmotic lysis – cell-based, P. falciparum Indochina, OD700, 2 h, primary screen (AID 1155);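 further: lysis reports solute entry through the parasite surface anion channel PSAC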; details: P. falciparum Indochina infected erythrocytes, higher = more signal, called active from +8 up or from −8 down
[5] = changes in parasitized red cell lysis, either direction – P. falciparum Indochina, OD700, 3 h, PSAC antagonist project, primary screen (AID 1156); details: P. falciparum-infected erythrocytes, osmotic lysis, higher = more signal, called active from +8 up or from −8 down
[6] = plasmodial surface anion channel blockers, osmotic lysis – cell-based, P. falciparum Indochina, OD700, 18 h, primary screen (AID 1157); details: P. falciparum Indochina infected erythrocytes, osmotic lysis OD700, 18 h; higher = more signal, called active from +8 up or from −8 down
[7] = S6 kinase pathway phospho-S6 level changes – cell-based, A549, cytoblot, luminescence, serum-stimulated, primary screen (AID 1158); details: 5 h, higher = more signal;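 further: serum-stimulated A549 lung adenocarcinoma cells; signal is phosphorylated S6 detected by cytoblot immunostaining with HRP secondary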
[8] = target: NADPH oxidase 2 (Homo sapiens) (UniProt P04839); test: compounds shifting NOX2 Amplex Red fluorescence – cell-based, HEK293-NOX2, PMA-stimulated, NOX inhibitor project, primary screen (AID 1159); details: 45 min, higher = more signal, called active from +8 up or from −8 down; further: test concentration not given here
Sequence of NADPH oxidase 2 (Homo sapiens) (P04839 whole entry, looked up): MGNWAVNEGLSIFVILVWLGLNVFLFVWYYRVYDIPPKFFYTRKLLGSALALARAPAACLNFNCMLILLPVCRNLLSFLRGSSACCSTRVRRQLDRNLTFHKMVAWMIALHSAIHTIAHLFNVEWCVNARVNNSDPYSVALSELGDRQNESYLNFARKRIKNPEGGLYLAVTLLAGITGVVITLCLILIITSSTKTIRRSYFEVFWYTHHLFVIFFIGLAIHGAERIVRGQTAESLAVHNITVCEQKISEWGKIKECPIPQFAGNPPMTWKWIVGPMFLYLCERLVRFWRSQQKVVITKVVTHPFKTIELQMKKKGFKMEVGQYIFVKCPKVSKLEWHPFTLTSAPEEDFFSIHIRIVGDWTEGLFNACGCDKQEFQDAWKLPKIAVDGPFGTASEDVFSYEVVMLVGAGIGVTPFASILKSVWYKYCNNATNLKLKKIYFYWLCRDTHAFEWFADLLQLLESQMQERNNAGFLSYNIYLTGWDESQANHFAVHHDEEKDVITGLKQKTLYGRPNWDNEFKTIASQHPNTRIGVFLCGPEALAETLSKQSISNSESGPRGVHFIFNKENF

[9] = target: NADPH oxidase 4 (Homo sapiens) (UniProt Q9NPH5); test: compounds shifting NOX4 Amplex Red fluorescence – cell-based, HEK293-NOX4, tetracycline-induced, NOX inhibitor project, primary screen (AID 1160); details: HEK293-NOX4, Amplex Red H2O2 fluorescence, 45 min; higher = more signal, called active from +8 up or from −8 down
Sequence of NADPH oxidase 4 (Homo sapiens) (Q9NPH5 whole entry, looked up): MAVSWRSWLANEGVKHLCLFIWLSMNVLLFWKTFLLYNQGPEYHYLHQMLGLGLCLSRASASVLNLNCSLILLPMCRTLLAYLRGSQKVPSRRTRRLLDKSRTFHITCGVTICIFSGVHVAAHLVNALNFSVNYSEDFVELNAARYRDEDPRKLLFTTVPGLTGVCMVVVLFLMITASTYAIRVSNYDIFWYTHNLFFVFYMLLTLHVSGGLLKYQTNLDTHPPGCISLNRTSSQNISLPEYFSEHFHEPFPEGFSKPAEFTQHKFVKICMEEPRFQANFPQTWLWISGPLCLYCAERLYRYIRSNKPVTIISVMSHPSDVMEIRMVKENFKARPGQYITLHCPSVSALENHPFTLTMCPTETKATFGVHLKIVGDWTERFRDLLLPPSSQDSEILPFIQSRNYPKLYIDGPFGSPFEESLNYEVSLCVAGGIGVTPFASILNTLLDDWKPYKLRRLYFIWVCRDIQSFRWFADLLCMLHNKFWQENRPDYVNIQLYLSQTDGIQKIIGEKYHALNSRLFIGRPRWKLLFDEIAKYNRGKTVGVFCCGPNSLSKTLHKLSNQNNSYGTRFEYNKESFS

[10] = target: NADPH oxidase 5 (Homo sapiens) (UniProt Q96PH1); test: compounds shifting NOX5 Amplex Red fluorescence – cell-based, HEK293-NOX5, NOX inhibitor project, primary screen (AID 1161); details: HEK293-NOX5, ionomycin, 45 min, higher = more signal
Sequence of NADPH oxidase 5 (Homo sapiens) (Q96PH1 whole entry, looked up): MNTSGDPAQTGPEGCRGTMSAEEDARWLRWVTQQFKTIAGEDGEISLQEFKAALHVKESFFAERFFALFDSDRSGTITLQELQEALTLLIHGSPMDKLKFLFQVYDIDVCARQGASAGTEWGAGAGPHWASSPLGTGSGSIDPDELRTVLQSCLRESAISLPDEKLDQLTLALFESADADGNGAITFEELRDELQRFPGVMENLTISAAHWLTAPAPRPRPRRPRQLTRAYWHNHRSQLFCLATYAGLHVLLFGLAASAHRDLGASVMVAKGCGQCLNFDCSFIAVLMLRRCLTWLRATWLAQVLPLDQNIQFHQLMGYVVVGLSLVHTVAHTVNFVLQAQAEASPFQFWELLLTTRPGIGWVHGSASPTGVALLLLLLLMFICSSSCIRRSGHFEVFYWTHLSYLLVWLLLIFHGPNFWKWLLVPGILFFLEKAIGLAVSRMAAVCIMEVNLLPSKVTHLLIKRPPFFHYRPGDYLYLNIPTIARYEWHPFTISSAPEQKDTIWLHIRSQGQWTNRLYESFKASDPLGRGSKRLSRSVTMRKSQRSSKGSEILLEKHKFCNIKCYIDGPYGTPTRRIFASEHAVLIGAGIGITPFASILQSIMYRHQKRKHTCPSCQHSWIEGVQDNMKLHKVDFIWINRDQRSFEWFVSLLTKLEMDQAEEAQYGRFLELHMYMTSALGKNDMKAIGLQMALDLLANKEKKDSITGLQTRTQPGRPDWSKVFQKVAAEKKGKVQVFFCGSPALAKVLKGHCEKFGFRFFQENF

SMILES	z-score [1]	composite z-score [2]	z-score [3]	z-score [4]	z-score [5]	z-score [6]	z-score [7]	z-score [8]	z-score [9]	z-score [10]
CC(=O)NCCCC[C@@H]1NC(=O)[C@H]2C[C@@H](C(=O)NCCCC[N+](C)(C)C)[C@@H](c3cccc(OCCO)c3)N2C1=O	0.485 (inactive)	0.165	2.46 (inactive)	0.331 (inactive)	-1.58 (inactive)	0.374 (inactive)	-0.611	-1.23 (inactive)	-0.477 (inactive)	-1.08
O=C1C2C=CC(C(O)c3ccc(Br)cc3)N(Nc3ccccc3F)C2C(=O)N1c1ccccc1 (stereo not given)	0.894 (inactive)	-0.192	3.67 (inactive)	-0.0291 (inactive)	-0.834 (inactive)	-1.01 (inactive)	0.79	-1.35 (inactive)	-2.56 (inactive)	-0.774
CCCCCCc1nc(C2CC2)cc2c1[Si](C(C)C)(C(C)C)O[C@H]2c1ccccc1	-1.27 (inactive)	-0.23	0.0479 (inactive)	-0.0357 (inactive)	0.453 (inactive)	-0.11 (inactive)	-0.653	-3.31 (inactive)	-0.00134 (inactive)	-1.77
COc1ccc(-c2nc(-c3ccccc3)c3c(c2C)CO[Si]3(C(C)C)C(C)C)cn1	-1.41 (inactive)	0.0816	0.574 (inactive)	-0.0994 (inactive)	-0.566 (inactive)	-0.278 (inactive)	-0.0095	-0.783 (inactive)	0.386 (inactive)	-1.54
O=C(NCCCCCNC(=O)/C(Cc1ccccc1)=N/O)OCc1ccccc1	2 (inactive)	-0.696	11 (active)	-0.43 (inactive)	0.003 (inactive)	-2.25 (inactive)	1.19	0.53 (inactive)	0.0195 (inactive)	-1.35
COc1cc(OC)c(C(O)C2C=CC3C(=O)N(C)C(=O)C3N2NC(=O)OC(C)(C)C)cc1Br (stereo not given)	-0.36 (inactive)	0.524	1.24 (inactive)	1.18 (inactive)	-0.285 (inactive)	1.07 (inactive)	-0.92	0.224 (inactive)	-3.59 (inactive)	0.576
Cc1cc(C)cc(N2C(=O)CSC2c2cccc([N+](=O)[O-])c2)c1 (stereo not given)	0.421 (inactive)	-0.0046	0.385 (inactive)	-0.414 (inactive)	0.652 (inactive)	-0.237 (inactive)	-0.261	-1.02 (inactive)	-0.364 (inactive)	0.483
CCOC(=O)C[C@H]1[C@H](OC(=O)c2ccccc2-c2ccccc2)[C@@H](NC(=O)C2CCCCC2)c2cc(OCCCO)ccc2N1C(=O)Cc1ccc(OC)cc1	-1.13 (inactive)	-0.0547	1.1 (inactive)	0.664 (inactive)	0.125 (inactive)	0.256 (inactive)	-0.434	0.0588 (inactive)	0.979 (inactive)	0.103
CCC[C@@H]1C[C@@]1(CCC)[C@@H](NC(=O)OCc1ccccc1)c1ccc(-c2ccccc2)cc1	-1.07 (inactive)	0.545	3.2 (inactive)	0.81 (inactive)	-0.221 (inactive)	0.224 (inactive)	0.542	-0.648 (inactive)	-1.45 (inactive)	0.0161
O=C1O[C@@H](c2ccccc2)[C@@H](c2ccccc2)N2[C@@H](c3ccc(O)cc3)[C@]3(C(=O)Nc4ccc(C#CC5=CCCCC5)cc43)[C@@H](C(=O)NC[C@H](O)c3ccccc3)[C@H]12	1.22 (inactive)	0.15	0.622 (inactive)	0.347 (inactive)	-0.853 (inactive)	0.933 (inactive)	0.0825	1.22 (inactive)	0.53 (inactive)	0.909
CCCCCCc1nc(-c2cc(C)c(OC)c(C)c2)c(C)c2c1[Si](C(C)C)(C(C)C)OC2	0.03 (inactive)	0.0056	1.53 (inactive)	-0.314 (inactive)	1.02 (inactive)	-0.348 (inactive)	1.94	-2.5 (inactive)	0.626 (inactive)	-2.23
O=C1c2ccccc2[C@](Cc2ccccc2I)(C(=O)NCC(F)(F)F)[C@H](c2ccc(CO)cc2)N1C1CCCCC1	1.25 (inactive)	0.0686	7.04 (inactive)	0.605 (inactive)	2 (inactive)	0.0361 (inactive)	0.175	-2.92 (inactive)	0.179 (inactive)	1.69
O=C1O[C@@H](c2ccccc2)[C@@H](c2ccccc2)N2[C@@H](c3ccc(OCCO)cc3)[C@]3(C(=O)Nc4ccccc43)[C@@H](C(=O)O)[C@H]12	0.635 (inactive)	1.46	7.13 (inactive)	-1.02 (inactive)	-0.202 (inactive)	-1.62 (inactive)	1.52	0.262 (inactive)	-0.444 (inactive)	-0.985
CC1CC/C=C\[C@H]2OC34C=CCN(C(C)C)C(=O)[C@H]3N(CCCCCCO)C(=O)[C@@H]4C2C(=O)O1 (stereo not given in full)	3.07 (inactive)	-0.45	0.719 (inactive)	0.259 (inactive)	-0.987 (inactive)	-0.751 (inactive)	1.26	0.882 (inactive)	0.119 (inactive)	2.1
CC(CO)N1C(=O)[C@@H]2[C@H]3C(=O)OCC=C[C@H]3OC23C=CCN(Cc2ccccc2)C(=O)[C@@H]13 (stereo not given in full)	2.36 (inactive)	-0.191	0.116 (inactive)	-1.05 (inactive)	-0.355 (inactive)	-1.39 (inactive)	0.473	0.991 (inactive)	0.662 (inactive)	1.49
CCOC(=O)C1=C[C@@H](c2ccccc2)N(S(=O)(=O)c2ccc(C)cc2)[C@H]1c1ccccc1Cl	-1.18 (inactive)	0.138	1.35 (inactive)	1.16 (inactive)	-0.0415 (inactive)	0.805 (inactive)	-0.48	0.574 (inactive)	0.138 (inactive)	0.405
O=C1OCCC/C=C\[C@H]2OC34C=CCN(CCN5CCOCC5)C(=O)[C@H]3N(CCCCCCO)C(=O)[C@@H]4C12 (stereo not given in full)	1.76 (inactive)	0.369	3.78 (inactive)	-0.652 (inactive)	0.752 (inactive)	-0.774 (inactive)	1.66	0.752 (inactive)	-0.153 (inactive)	1.9
O=C1N(Cc2ccccc2)Cc2ccccc2[C@@H]2OC(c3ccc(OCCCO)cc3)=N[C@]12CCS(=O)(=O)c1ccccc1	-0.715 (inactive)	0.547	21.2 (active)	4.09 (inactive)	2.99 (inactive)	0.492 (inactive)	0.0549	-0.146 (inactive)	1.23 (inactive)	1.03
COCCCNC(=O)[C@@]1(Cc2ccccc2N=[N+]=[N-])COC(c2ccc(OCCCO)cc2)=N1	1.21 (inactive)	0.35	27.4 (active)	16.4 (active)	2.03 (inactive)	2.36 (inactive)	-0.44	-1.62 (inactive)	0.528 (inactive)	-0.146
COCCCNC(=O)[C@]1(CCS(=O)(=O)c2ccccc2)N=C(c2ccc(OCCCO)cc2)O[C@@H]1c1ccccc1CN=[N+]=[N-]	0.704 (inactive)	1.35	24.6 (active)	10.3 (active)	1.41 (inactive)	1.8 (inactive)	-0.377	0.826 (inactive)	1.78 (inactive)	1.97
C[C@H]1NC(=O)[C@@]23C(=O)N[C@@H](Cc4ccccc4)C2[C@H](C)[C@@]2(C)O[C@H]2C3/C=C/C/C=C\CNC(=O)[C@H](Cc2ccccc2)NC1=O (stereo not given in full)	-0.213 (inactive)	-0.0378	0.874 (inactive)	0.577 (inactive)	0.395 (inactive)	0.33 (inactive)	-0.271	1.63 (inactive)	-1.2 (inactive)	0.201
C=CCC(OC(C)=O)[C@@H]1[C@@H](N(Cc2ccc(-c3ccccc3)cc2)C(=O)Cc2ccc(F)cc2)c2cc(OCCCO)ccc2N1C(=O)Cc1ccc(OC)cc1 (stereo not given in full)	0.246 (inactive)	0.106	3.94 (inactive)	0.477 (inactive)	-0.407 (inactive)	0.259 (inactive)	-0.152	0.0982 (inactive)	0.675 (inactive)	1.67
[N-]=[N+]=Nc1ccccc1C[C@]1(C(N)=O)N=C(c2ccc(OCCCO)cc2)O[C@H]1c1ccccc1N=[N+]=[N-]	-0.254 (inactive)	0.237	28.5 (active)	23.5 (active)	1.87 (inactive)	1.16 (inactive)	1.14	-4.36 (inactive)	-2.16 (inactive)	-2.52
C=CCC(OC(C)=O)[C@@H]1[C@@H](N(Cc2cc3ccccc3o2)C(=O)Cc2ccc(F)cc2)c2cc(OCCCO)ccc2N1C(=O)c1ccc2ccccc2c1 (stereo not given in full)	-0.959 (inactive)	0.106	1.18 (inactive)	0.305 (inactive)	-0.97 (inactive)	0.112 (inactive)	-0.448	0.512 (inactive)	0.957 (inactive)	2.34
C=CCC(OC(C)=O)[C@@H]1[C@@H](N(Cc2cccc3ccccc23)C(=O)c2cccc3ccccc23)c2cc(OCCCO)ccc2N1C(=O)c1ccc(-c2ccccc2)cc1 (stereo not given in full)	-0.929 (inactive)	-0.106	-0.17 (inactive)	0.526 (inactive)	0.0426 (inactive)	0.361 (inactive)	0.684	-0.677 (inactive)	0.104 (inactive)	-2.47
CN(C)CCCCNC(=O)[C@@H]1C[C@@H]2C(=O)N[C@@H](Cc3ccccc3)C(=O)N2[C@@H]1c1cccc(OCCO)c1	2.93 (inactive)	0.243	7.44 (inactive)	-0.16 (inactive)	-1.84 (inactive)	-1.29 (inactive)	0.602	0.767 (inactive)	0.74 (inactive)	1.55
